Assay results: the supplement of paper PMC12494721
Structures can show the parent of a compound that is named as a salt.

Experiments:
Settings in all cases: 20 µM; incubation time: 27 h, anaerobic, 37 °C;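 for the amine columns active = adjusted P below 0.05 in both replicates with a change the same way and a mean fold change under 0.8 or over 1.25; inactive = the rest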
[1] = system: Clostridium sporogenes DSM 1664; assay: growth (OD595) fold change vs plate DMSO controls (fold change (ratio)); higher = more growth
How it was run: (§1)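 To obtain OD, 595 nm absorbance readings were blank-subtracted, corrected for compound background using 20 µM compound solutions in water, and multiplied by a calibration factor of 5. They came from 96-well mGAM cultures grown anaerobically for 27 h at 37 °C and shaken before reading. Growth is the fold change relative to the median of plate DMSO controls. Two biological replicates were averaged, and fold changes above 1.5 were set to NA.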

[2] = system: Escherichia coli IAI1; assay: as above
How it was run: as §1

[3] = system: Klebsiella aerogenes DSM 30053; assay: as above
How it was run: as §1

[4] = system: Ruminococcus gnavus DSM 108212; assay: as above
How it was run: as §1

[5] = system: Klebsiella aerogenes DSM 30053; assay: fold change of Histamine concentration vs plate DMSO controls (fold change (ratio)); higher = more amine produced, active = hit call of the paper (significant change in both replicates, either direction)
How it was run: (§2)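 Using LC–triple-quadrupole MS with dynamic MRM, amines were quantified against external calibration curves and corrected for drift within each batch. Samples were whole anaerobic mGAM cultures of four gut strains, grown 27 h at 37 °C from OD 0.1 before 1:1 dilution, extracted with cold acetonitrile/methanol containing 0.1% formic acid and centrifuged. Compounds were present at 20 µM final (sweeteners at 50 µM final). The numbers are fold changes versus plate DMSO controls, each the mean of 2 biological replicates.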

[6] = system: Clostridium sporogenes DSM 1664; assay: fold change of Tryptamine concentration vs plate DMSO controls (fold change (ratio)); higher = more amine produced, active = hit call of the paper (significant change in both replicates, either direction)
How it was run: as §2

[7] = system: Ruminococcus gnavus DSM 108212; assay: as above
How it was run: as §2

[8] = system: Escherichia coli IAI1; assay: fold change of Putrescine concentration vs plate DMSO controls (fold change (ratio)); higher = more amine produced, active = hit call of the paper (significant change in both replicates, either direction)
How it was run: as §2

[9] = system: Klebsiella aerogenes DSM 30053; assay: as above
How it was run: as §2

[10] = system: Escherichia coli IAI1; assay: fold change of Cadaverine concentration vs plate DMSO controls (fold change (ratio)); higher = more amine produced, active = hit call of the paper (significant change in both replicates, either direction)
How it was run: as §2

[11] = system: Klebsiella aerogenes DSM 30053; assay: as above
How it was run: as §2

[12] = system: Ruminococcus gnavus DSM 108212; assay: fold change of 2-Phenylethylamine concentration vs plate DMSO controls (fold change (ratio)); higher = more amine produced, active = hit call of the paper (significant change in both replicates, either direction)
How it was run: as §2

Row | Compound | growth [1] | growth [2] | growth [3] | growth [4] | fold change of Histamine concentration [5] | fold change of Tryptamine concentration [6] | fold change of Tryptamine concentration [7] | fold change of Putrescine concentration [8] | fold change of Putrescine concentration [9] | fold change of Cadaverine concentration [10] | fold change of Cadaverine concentration [11] | fold change of 2-Phenylethylamine concentration [12]
1 | Oc1ccc2c3c1O[C@H]1[C@@H](O)CC[C@@]4(O)[C@@H](C2)N(CC2CCC2)CC[C@]314 [Nalbuphine hydrochloride] | 0.891 | 0.895 | 0.923 | 1.08 | 1 (inactive) | 1 (inactive) | 0.957 (inactive) | 1.04 (inactive) | 1.01 (inactive) | 1.01 (inactive) | 1.01 (inactive) | 0.922 (inactive)
2 | CC1(C)[C@H](C(=O)O[C@H](C#N)c2cccc(Oc3ccccc3)c2)[C@@H]1C=C(Br)Br | 1.12 | 0.981 | 0.998 | 1.02 | 1.02 (inactive) | 0.958 (inactive) | 0.967 (inactive) | 0.983 (inactive) | 1.01 (inactive) | 0.989 (inactive) | 1 (inactive) | 0.915 (inactive)
3 | C[C@]12CC[C@H](O)CC1=CC[C@@H]1[C@@H]2CC[C@]2(C)C(=O)CC[C@@H]12 [Prasterone] | 1.17 | 1.01 | 1.04 | 1.07 | 0.984 (inactive) | 0.972 (inactive) | 0.985 (inactive) | 1 (inactive) | 0.999 (inactive) | 1.05 (inactive) | 0.991 (inactive) | 1 (inactive)
4 | Nc1c(Cl)c(F)nc(OCC(=O)O)c1Cl | 0.964 | 1.01 | 1.05 | 1.03 | 0.96 (inactive) | 1.03 (inactive) | 1.04 (inactive) | 0.986 (inactive) | 0.955 (inactive) | 0.95 (inactive) | 1.01 (inactive) | 1.05 (inactive)
5 | c1ccc2c(c1)OCC(C1=NCCN1)O2 (centres undefined) [Idazoxan hydrochloride] | 1.09 | 1.01 | 1.01 | 0.978 | 1 (inactive) | 0.976 (inactive) | 0.832 (inactive) | 1.1 (inactive) | 0.998 (inactive) | 0.996 (inactive) | 0.996 (inactive) | 0.785 (inactive)
6 | C[C@@H]1CN([C@H]2CC[C@](C#N)(c3ccc(F)cc3)CC2)CC[C@]1(C(=O)O)c1ccccc1 [Levocabastine hydrochloride] | 1.17 | 1.09 | 1.02 | 1.07 | 1.03 (inactive) | 1.04 (inactive) | 1 (inactive) | 1.02 (inactive) | 1 (inactive) | 0.916 (inactive) | 0.999 (inactive) | 0.949 (inactive)
7 | CS(=O)(=O)c1ccc(C(=O)C2C(=O)CCCC2=O)c([N+](=O)[O-])c1 | 1.1 | 1.02 | 1 | 1.02 | 1.02 (inactive) | 0.928 (inactive) | 1 (inactive) | 0.929 (inactive) | 0.946 (inactive) | 0.973 (inactive) | 1.08 (inactive) | 0.999 (inactive)
8 | CC(C)OC(=O)C(C(=O)OC(C)C)=C1SCCS1 | 1.07 | 0.971 | 1.02 | 1.08 | 0.989 (inactive) | 0.999 (inactive) | 1 (inactive) | 1.02 (inactive) | 1 (inactive) | 0.976 (inactive) | 1 (inactive) | 0.956 (inactive)
9 | Cc1cc(C2CC2)nc(Nc2ccccc2)n1 | 0.944 | 1.01 | 0.977 | 0.987 | 1.04 (inactive) | 0.966 (inactive) | 0.968 (inactive) | 0.975 (inactive) | 0.972 (inactive) | 1.01 (inactive) | 0.99 (inactive) | 1.2 (inactive)
10 | CC(Oc1ccc(Oc2nc3ccc(Cl)cc3o2)cc1)C(=O)O (racemic) | 1.06 | 1.04 | 1.02 | 1.01 | 0.989 (inactive) | 1 (inactive) | 1 (inactive) | 1.03 (inactive) | 1.01 (inactive) | 0.937 (inactive) | 1.02 (inactive) | 1.01 (inactive)
11 | Fc1ccc(C(OCCN2CCN(CCCc3ccccc3)CC2)c2ccc(F)cc2)cc1 | 1.09 | 1 | 1 | 0.845 | 0.974 (inactive) | 0.97 (inactive) | 0.638 (active) | 1.01 (inactive) | 0.993 (inactive) | 0.998 (inactive) | 1 (inactive) | 0.771 (active)
12 | CN1C(=O)COc2c(C(=O)NC3CN4CCC3CC4)cc(Cl)cc21 (centres undefined) [Azasetron hydrochloride] | 0.734 | 0.55 | 0.585 | 0.0388 | 1.03 (inactive) | 0.992 (inactive) | 1.02 (inactive) | 0.507 (inactive) | 0.996 (inactive) | 0.512 (inactive) | 0.982 (inactive) | 0.986 (inactive)
13 | CC(C)c1c(CN(C)C(C)Cc2ccccc2)n(C)n(-c2ccccc2)c1=O (centres undefined) [Famprofazone] | 1.02 | 1.15 | 1.06 | 1.05 | 0.986 (inactive) | 0.954 (inactive) | 1.06 (inactive) | 1.03 (inactive) | 1.02 (inactive) | 0.998 (inactive) | 1.01 (inactive) | 1.02 (inactive)
14 | Cc1cccc2sc3nncn3c12 | 0.977 | 1 | 0.981 | 1 | 0.973 (inactive) | 0.982 (inactive) | 0.98 (inactive) | 0.99 (inactive) | 0.997 (inactive) | 1.03 (inactive) | 0.995 (inactive) | 0.992 (inactive)
15 | COc1ccccc1N [o-Anisidine] | 1.07 | 1.04 | 0.996 | 1.01 | 1.03 (inactive) | 1.08 (inactive) | 1 (inactive) | 1 (inactive) | 0.983 (inactive) | 0.947 (inactive) | 0.997 (inactive) | 1.01 (inactive)
16 | O=[N+]([O-])c1cc(C(F)(F)F)c(Cl)c([N+](=O)[O-])c1Nc1ncc(C(F)(F)F)cc1Cl | 0.825 | 0.986 | 0.991 | 1.18 | 1.07 (inactive) | 0.464 (inactive) | 0.887 (inactive) | 1.05 (inactive) | 1.05 (inactive) | 1.15 (inactive) | 1.02 (inactive) | 0.826 (inactive)
17 | CC(C)N1C(=O)N(c2ccccc2)CS/C1=N\C(C)(C)C | 1.04 | 1.03 | 1.03 | 0.99 | 0.967 (inactive) | 1.03 (inactive) | 1.03 (inactive) | 1.02 (inactive) | 1.03 (inactive) | 1.06 (inactive) | 1.01 (inactive) | 0.961 (inactive)
18 | CCCSP(=O)(OCC)Oc1ccc(Br)cc1Cl (centres undefined) | 0.919 | 0.968 | 1.03 | 0.964 | 1.01 (inactive) | 1.03 (inactive) | 0.941 (inactive) | 1 (inactive) | 1.02 (inactive) | 1.03 (inactive) | 0.995 (inactive) | 0.9 (inactive)
19 | CC1(C)C(C=C(Cl)Cl)C1C(=O)OCc1cccc(Oc2ccccc2)c1 (mixture of isomers) | 0.957 | 0.993 | 1 | 1.07 | 1.01 (inactive) | 1.05 (inactive) | 1.03 (inactive) | 1.04 (inactive) | 0.995 (inactive) | 1.06 (inactive) | 1 (inactive) | 1.02 (inactive)
20 | CN(C)[C@@H]1C(=O)C(C(N)=O)=C(O)[C@@]2(O)C(=O)C3=C(O)c4c(O)cccc4[C@@](C)(O)[C@H]3C[C@@H]12 [Tetracycline hydrochloride] | 0.00861 | 0.0722 | 0.0623 | 0.735 | 0.0521 (active) | 0.024 (active) | 0.799 (inactive) | 0.291 (inactive) | 0.481 (inactive) | 0.148 (active) | 0.411 (inactive) | 0.86 (inactive)
21 | NC(=O)OCCCc1ccccc1 [Phenprobamate] | 0.892 | 0.995 | 0.992 | 0.943 | 0.97 (inactive) | 0.987 (inactive) | 0.96 (inactive) | 1.34 (inactive) | 0.99 (inactive) | 0.952 (inactive) | 0.984 (inactive) | 0.943 (inactive)
22 | CCSC(C)CC1CC(=O)C(/C(CC)=N/OC/C=C/Cl)=C(O)C1 (mixture of isomers) | 0.928 | 1.04 | 0.988 | 0.939 | 1.02 (inactive) | 1.01 (inactive) | 1.03 (inactive) | 1.02 (inactive) | 0.996 (inactive) | 1 (inactive) | 1.01 (inactive) | 0.99 (inactive)
23 | CCOC(=O)CC(SP(=S)(OC)OC)C(=O)OCC (centres undefined) | 0.873 | 1.03 | 1.01 | 0.941 | 0.998 (inactive) | 1.06 (inactive) | 1.02 (inactive) | 1.01 (inactive) | 0.994 (inactive) | 0.997 (inactive) | 0.993 (inactive) | 1 (inactive)
24 | C[C@]12CCC(=O)C=C1C=C[C@@H]1[C@@H]2CC[C@@]2(C)[C@H]1CC[C@@]2(O)CCC(=O)O [Canrenoic acid potassium salt] | 1.1 | 1 | 1.02 | 0.902 | 0.964 (inactive) | 1.05 (inactive) | 1.06 (inactive) | 1.02 (inactive) | 0.98 (inactive) | 0.997 (inactive) | 0.996 (inactive) | 1.09 (inactive)
25 | CCNC(=O)NC(=O)/C(C#N)=N/OC | 1.09 | 1.08 | 1 | 1.05 | 0.937 (inactive) | 0.956 (inactive) | 1 (inactive) | 1.05 (inactive) | 1.02 (inactive) | 1.06 (inactive) | 1.02 (inactive) | 1.02 (inactive)
26 | COc1ccc(CN2CCNCC2)c(OC)c1OC [Trimetazidine dihydrochloride] | 0.945 | 0.975 | 0.973 | 1.15 | 1.12 (inactive) | 1.05 (inactive) | 1.03 (inactive) | 0.973 (inactive) | 1.02 (inactive) | 1.01 (inactive) | 0.971 (inactive) | 1.03 (inactive)
27 | CCn1cc(C(=O)O)c(=O)c2cc3c(cc21)OCO3 [Oxolinic acid] | 0 | 0.0401 | 0.348 | 0.896 | 0.275 (active) | 0.0614 (active) | 1 (inactive) | 0.59 (active) | 1.08 (inactive) | 0.227 (active) | 0.976 (inactive) | 0.959 (inactive)
